Measured values published in PubChem BioAssay (Tox21).
Inconclusive results are not listed. Activity calls are given as the source filed them. Unless noted, the call rests on the fitted dose curve; in most records, active means well fitted curve in the direction sought with a large enough effect in the repeat runs; inconclusive means weak or mixed curves; inactive means no such curve, though single readings can be large; an effect the other way counts as inactive or inconclusive.

Experiments:
[1] = qHTS assay to identify small molecule agonists of the hypoxia (HIF-1) signaling pathway - cell viability counter screen (AID 1224844; calls by dose curve; further: nearly all actives have a fitted effect of over 50% in size; further: potency means the concentration at half of the fitted maximal effect)
Outline: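 Cells (HRE-bla ME-180, 2,000 per well) sat 5 hrs at 37C, got compound for 17 hrs, were read for CCF4-AM FRET, and were finally lysed with CellTiter-Glo for a 30 min room-temperature luminescence read.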

[2] = qHTS assay to identify small molecule agonists of H2AX (AID 1224845; active means well fitted activation curve with a large enough effect in the signal ratio in the repeat runs, not every such curve was filed as active; the % refers to the signal ratio)
Outline: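 Wild-type CHO-K1 cells, plated overnight, exposed 3hr at 37C to 15 concentrations (0.76% DMSO final). Lysed, then HTRF anti-pH2AX (S139) cryptate and anti-H2AX-d2 antibodies, 24 hr room temperature; 665/620 nm emission read.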

[3] = qHTS assay to identify small molecule agonists of the hypoxia (HIF-1) signaling pathway (AID 1224846; active means well fitted activation curve with a large enough effect in the signal ratio in the repeat runs, not every such curve was filed as active; the % refers to the signal ratio)
Outline: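 A low-serum medium (0.5% dialyzed FBS) holding 2,000 HRE-bla ME-180 cells per well is preincubated for 5 hrs, dosed with compounds by pintool, and kept a further 17 hrs at 37C, 5% CO2 before CCF4-AM FRET detection of beta-lactamase.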

[4] = qHTS assay to identify small molecule agonists of H2AX - cell viability counter screen (AID 1224847; calls by dose curve; further: top concentration of the series differs between compounds; nearly all actives have a fitted effect of over 30% in size)
Outline: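 Wild-type CHO-K1 cells (10% FBS medium) were plated overnight at 37C, exposed to compounds at 15 concentrations for 3 hr at 37C (0.76% DMSO final), and viability was read as CellTiter-Glo luminescence after 30 min at room temperature.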

[5] = qHTS RealTime-Glo MT Cell Viability Assay in HEK293 cells - 32 hour (AID 1224868); further: top concentration of the series differs between compounds; nearly all actives have a fitted effect of over 50% in size
Outline: (§1)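 Luminescence generated by NanoLuc from substrate produced by living HEK293 cells served as the viability signal. Each value reflects the reading at its stated time point during continuous 40 h compound exposure at 37 C.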

[6] = A CellTox Green Cytotoxicity Assay to monitor cytotoxicity in HEK293 cells - 0 hour (AID 1224869); further: nearly all actives have a fitted effect of over 50% in size
Outline: (§2)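 Fluorescence intensity, read at 0, 8, 16, 24, 32 and 40 h of compound treatment, reflected dye binding to DNA of dead HEK293 cells; compounds (23 nL, DMSO) were added 5 h after plating cells with reagent.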

[7] = qHTS RealTime-Glo MT Cell Viability Assay in HepG2 cells - 40 hour (AID 1224870); further: nearly all actives have a fitted effect of over 50% in size; further: potency means the concentration at half of the fitted maximal effect
Outline: (§3)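 HepG2 cells (600/well) mixed with RealTime-Glo MT reagent, settled 5 h at 37 C/5% CO2 before compound addition. Nonlytic NanoLuc luminescence from viable-cell prosubstrate reduction read repeatedly during 40 h treatment at 37 C.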

[8] = A CellTox Green Cytotoxicity Assay to monitor cytotoxicity in HEK293 cells - 40 hour (AID 1224871); further: nearly all actives have a fitted effect of over 45% in size
Outline: as §2

[9] = qHTS RealTime-Glo MT Cell Viability Assay in HepG2 cells - 8 hour (AID 1224873); further: nearly all actives have a fitted effect of over 55% in size
Outline: as §3

[10] = qHTS RealTime-Glo MT Cell Viability Assay in HEK293 cells - 40 hour (AID 1224874); settings: RealTime-Glo luminescence; max response: hits give low values; further: nearly all actives have a fitted effect of over 50% in size
Outline: (§4)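 Viable HEK293 cells reduce a cell-permeant prosubstrate; the product diffuses out and is consumed by NanoLuc in the medium to give light. Compounds went in after a 5 h incubation and plates were read over the treatment course.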

[11] = A CellTox Green Cytotoxicity Assay to monitor cytotoxicity in HEK293 cells - 24 hour (AID 1224875); further: series mostly up to about 77 µM; nearly all actives have a fitted effect of over 45% in size
Outline: as §2

[12] = A CellTox Green Cytotoxicity Assay to monitor cytotoxicity in HepG2 cells - 16 hour (AID 1224876); further: nearly all actives have a fitted effect of over 45% in size
Outline: (§5)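 Using 1536-well format, dye-containing HepG2 suspension was seeded, allowed 5 h at 37 C/5% CO2, dosed by pintool with compounds, positive and negative controls, and imaged for fluorescence across 40 h.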

[13] = A CellTox Green Cytotoxicity Assay to monitor cytotoxicity in HepG2 cells - 24 hour (AID 1224878); further: nearly all actives have a fitted effect of over 45% in size
Outline: as §5

[14] = A CellTox Green Cytotoxicity Assay to monitor cytotoxicity in HepG2 cells - 40 hour (AID 1224879); further: nearly all actives have a fitted effect of over 40% in size
Outline: as §5

[15] = qHTS RealTime-Glo MT Cell Viability Assay in HEK293 cells - 0 hour (AID 1224880); further: nearly all actives have a fitted effect of over 45% in size; further: potency means the concentration at half of the fitted maximal effect
Outline: as §4

[16] = qHTS RealTime-Glo MT Cell Viability Assay in HEK293 cells - 16 hour (AID 1224872)
Outline: as §1

[17] = qHTS RealTime-Glo MT Cell Viability Assay in HepG2 cells - 32 hour (AID 1224877); further: nearly all actives have a fitted effect of over 55% in size
Outline: (§6)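 Tox21 10K library screened in qHTS format on HepG2 cells carrying RealTime-Glo reagents. Compounds were added after a 5 h preincubation, and the luminescent signal from continuous culture was measured repeatedly during 40 h treatment.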

[18] = qHTS assay to identify small molecule antagonists of the estrogen related receptor (ERR) signaling pathway from Tox21 library (AID 1224848); further: nearly all actives have a fitted effect of over 50% in size
Outline: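 Luminescent reporter read-out (ONE-Glo) from NTP's ERR cell line after 18 h treatment at 37 C with DMSO-dissolved Tox21 compounds; cells pre-plated 6 h beforehand at 2,000 per well.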

[19] = qHTS assay to identify small molecule agonists of the estrogen related receptor (ERR) signaling pathway from Tox21 library (AID 1224849; calls by dose curve; further: nearly all actives have a fitted effect of over 15% in size)
Outline: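 Screening used an NTP-provided ERR luciferase cell line. Compounds in DMSO were added 6 h after seeding and left 18 h at 37 C before a 30 min ONE-Glo step and luminescence reading.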

[20] = qHTS RealTime-Glo MT Cell Viability Assay in HepG2 cells - 24 hour (AID 1224867); further: nearly all actives have a fitted effect of over 50% in size
Outline: as §6
On the % scale 0 is the no-effect control and ±100 the full control effect.

CCCn1cc[n+](C)c1C
active: Potency [7] 45 µM
inactive: Potency [1] | Potency [2] | outcome [3] | outcome [4] | Potency [5] | outcome [6] | Potency [8] | outcome [9] | max response [10] 0.77% | outcome [11] | outcome [12] | outcome [13] | Potency [14] | Potency [15]

CC[N+](CC)(CC(=O)Nc1c(C)cccc1C)Cc1ccccc1 (tested in a mixture with another compound)
inactive: Potency [1] | Potency [2] | outcome [3] | outcome [4] | Potency [5] | outcome [6] | Potency [7] | Potency [8] | Potency [16] | outcome [9] | max response [10] -5.24% | outcome [11] | outcome [12] | Potency [17] | outcome [13] | Potency [14] | Potency [15]

CCCO[Si](OCCC)(OCCC)OCCC
inactive: Potency [1] | Potency [2] | outcome [3] | Potency [18] | outcome [19] | outcome [20] | Potency [5] | Potency [8] | Potency [16] | outcome [9] | max response [10] 2.55% | outcome [11] | outcome [12] | Potency [17] | outcome [13] | Potency [15]

C=CC(C)(CCC=C(C)C)OC(=O)CC (configuration not stated)
inactive: Potency [1] | Potency [2] | outcome [3] | outcome [4] | Potency [5] | outcome [6] | Potency [7] | Potency [8] | outcome [9] | max response [10] -1.4% | outcome [11] | outcome [12] | Potency [17] | outcome [13] | Potency [14] | Potency [15]

CC/C=C\CCOC(C)OCC (configuration not stated)
inactive: Potency [1] | Potency [2] | outcome [3] | outcome [4] | Potency [5] | Potency [7] | Potency [8] | Potency [16] | outcome [9] | max response [10] 3.36% | outcome [11] | outcome [12] | Potency [17] | outcome [13] | Potency [15]

CCCOC(=O)CC
inactive: Potency [1] | Potency [2] | outcome [3] | outcome [4] | outcome [20] | Potency [5] | Potency [7] | Potency [8] | Potency [16] | outcome [9] | max response [10] 8.31% | outcome [11] | outcome [12] | Potency [17] | outcome [13] | Potency [14] | Potency [15]

CN1CC(=O)N/C1=N/C(=O)Nc1cccc(Cl)c1
inactive: Potency [1] | Potency [2] | outcome [3] | outcome [4] | outcome [20] | Potency [5] | outcome [6] | Potency [8] | Potency [16] | outcome [9] | max response [10] -14.4% | outcome [11] | outcome [12] | Potency [17] | outcome [13] | Potency [14] | Potency [15]

COc1cc(C(=O)OC(COCCC(C)C)CN2CCOCC2)cc(OC)c1OC (configuration not stated)
inactive: Potency [1] | Potency [2] | outcome [3] | outcome [4] | outcome [20] | Potency [5] | outcome [6] | Potency [8] | Potency [16] | outcome [9] | max response [10] -2.35% | outcome [11] | outcome [12] | Potency [17] | outcome [13] | Potency [14] | Potency [15]

CCC(C)(CCCC(C)C)OC(C)=O (configuration not stated)
inactive: Potency [1] | Potency [2] | outcome [3] | outcome [4] | outcome [20] | Potency [5] | Potency [7] | Potency [8] | Potency [16] | outcome [9] | max response [10] 6.35% | outcome [11] | outcome [12] | Potency [17] | outcome [13] | Potency [14] | Potency [15]

CCCC(=O)O[C@]1(C(=O)CC)CC[C@H]2[C@@H]3CCC4=CC(=O)CC[C@]4(C)[C@H]3[C@@H](O)C[C@@]21C
active: Potency [1] 19 µM | Potency [15] 12 µM
inactive: Potency [2] | outcome [3] | outcome [4] | outcome [20] | outcome [6] | Potency [7] | Potency [8] | Potency [16] | outcome [9] | outcome [11] | outcome [12] | Potency [17] | outcome [13] | Potency [14]

CC(=O)NC(=O)c1ccccc1O
inactive: Potency [1] | Potency [2] | outcome [3] | outcome [4] | Potency [7] | Potency [8] | Potency [16] | outcome [9] | max response [10] 7.94% | outcome [11] | outcome [12] | Potency [17] | outcome [13] | Potency [14] | Potency [15]

O=[N+]([O-])c1ccc(/C=N\O)o1
inactive: Potency [1] | Potency [2] | outcome [3] | outcome [4] | outcome [20] | outcome [6] | Potency [7] | Potency [8] | outcome [9] | max response [10] 4.52% | outcome [11] | outcome [12] | Potency [17] | outcome [13] | Potency [15]

Cc1ccc(-c2ccccc2C#N)cc1
inactive: Potency [1] | Potency [2] | outcome [3] | outcome [4] | outcome [20] | Potency [5] | Potency [7] | Potency [8] | outcome [9] | max response [10] 1.26% | outcome [11] | outcome [12] | Potency [17] | outcome [13] | Potency [14] | Potency [15]

C=C(C)C(=O)OCC1CCCO1 (configuration not stated)
inactive: Potency [1] | Potency [2] | outcome [3] | outcome [4] | Potency [5] | outcome [6] | Potency [7] | Potency [8] | outcome [9] | max response [10] 7.57% | outcome [11] | outcome [12] | Potency [17] | outcome [13] | Potency [14] | Potency [15]

CC(CO)(CO)[N+](=O)[O-]
inactive: Potency [1] | Potency [2] | outcome [3] | outcome [4] | outcome [20] | Potency [5] | outcome [6] | Potency [8] | Potency [16] | outcome [9] | max response [10] 3.85% | outcome [11] | outcome [12] | Potency [17] | outcome [13] | Potency [14] | Potency [15]
